# About 410 targets per protein were measured; listed, in parts, are those with the strongest signals and a random draw of the rest.
# B1: LecRKVI.2 (protein)
# chain: RTTTNFAFRGFNGNQSKIRIEGAAMIKPDGLLRLTDRKSNVTGTAFYHKPVRLLNRNSTNVTIRSFSTSFVFVIIPSSSSNKGFGFTFTLSPTPYRLNAGSAQYLGVFNKENNGDPRNHVFAVEFDTVQGSRDDNTDRIGNDIGLNYNSRTSDLQEPVVYYNNDDHNKKEDFQLESGNPIQALLEYDGATQMLNVTVYPARLGFKPTKPLISQHVPKLLEIVQEEMYVGFTASTGKGQSSAHYVMGWSFSSGGERPIADVLILSELPPPPPNKAKKEGLNS
# Assays:
# Assay in all cases: glycan array binding signal (z-score within array); higher = stronger binding
# Settings in all cases: glycan notation: IUPAC condensed, linker removed
# [1] = target: Fuc(a1-2)Gal(b1-3)GalNAc(b1-3)Gal(a1-4)Gal(b1-4)Glc
# Summary of the method: (§1)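 From the Consortium for Functional Glycomics database, 3228 arrays were curated, keeping only those whose protein sequence was available. Binding is given as a within-array Z-score averaged across arrays sharing a protein sequence and across linkers. Negative Z-scores can be read as non-binding.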
# [2] = target: Fuc(a1-2)Gal(b1-3)GlcNAc6S
# Summary of the method: as §1
# [3] = target: Fuc(a1-2)Gal(b1-3)[Fuc(a1-4)]GlcNAc
# Summary of the method: as §1
# [4] = target: Fuc(a1-2)Gal(b1-3)[Fuc(a1-4)]GlcNAc(b1-3)[Gal(b1-4)GlcNAc(b1-6)]Gal(b1-4)Glc
# Summary of the method: as §1
# [5] = target: Fuc(a1-2)Gal(b1-4)GlcNAc(b1-2)Man(a1-3)[Fuc(a1-2)Gal(b1-4)GlcNAc(b1-2)Man(a1-6)]Man(b1-4)GlcNAc(b1-4)GlcNAc
# Summary of the method: as §1
# [6] = target: Fuc(a1-2)Gal(b1-4)[Fuc(a1-3)]GlcNAc(b1-3)GalNAc
# Summary of the method: as §1
# [7] = target: Fuc(a1-2)Gal3S(b1-4)GlcNAc
# Summary of the method: as §1
# [8] = target: Fuc(a1-2)[Gal(a1-3)]Gal(b1-3)GalNAc(b1-3)Gal(a1-4)Gal(b1-4)Glc
# Summary of the method: as §1
# [9] = target: Fuc(a1-2)[Gal(a1-3)]Gal(b1-4)GlcNAc(b1-2)Man(a1-3)[Fuc(a1-2)[Gal(a1-3)]Gal(b1-4)GlcNAc(b1-2)Man(a1-6)]Man(b1-4)GlcNAc(b1-4)GlcNAc
# Summary of the method: as §1
# [10] = target: Fuc(a1-2)[GalNAc(a1-3)]Gal(b1-4)GlcNAc(b1-2)Man(a1-3)[Fuc(a1-2)[GalNAc(a1-3)]Gal(b1-4)GlcNAc(b1-2)Man(a1-6)]Man(b1-4)GlcNAc(b1-4)GlcNAc
# Summary of the method: as §1
# [11] = target: Fuc(a1-3)[Gal(b1-4)]GlcNAc(b1-6)GalNAc
# Summary of the method: as §1
# [12] = target: Gal(a1-3)Gal(b1-4)GlcNAc(b1-2)Man(a1-3)[Gal(a1-3)Gal(b1-4)GlcNAc(b1-2)Man(a1-6)]Man(b1-4)GlcNAc(b1-4)GlcNAc
# Summary of the method: as §1
# [13] = target: Gal(a1-3)[Gal(a1-4)]Gal(b1-4)GlcNAc
# Summary of the method: as §1
# [14] = target: Gal(a1-4)Gal(b1-3)GlcNAc(b1-2)Man(a1-3)[Gal(a1-4)Gal(b1-3)GlcNAc(b1-2)Man(a1-6)]Man(b1-4)GlcNAc(b1-4)GlcNAc
# Summary of the method: as §1
# [15] = target: Gal(b1-4)Gal
# Summary of the method: as §1
# [16] = target: Gal(b1-4)GlcNAc(b1-2)[Gal(b1-4)GlcNAc(b1-4)]Man(a1-3)[GlcNAc(b1-4)][Gal(b1-4)GlcNAc(b1-2)Man(a1-6)]Man(b1-4)GlcNAc(b1-4)GlcNAc
# Summary of the method: as §1
# [17] = target: Gal(b1-4)GlcNAc(b1-3)Gal(b1-3)GalNAc
# Summary of the method: as §1
# [18] = target: Gal(b1-4)GlcNAc(b1-3)Gal(b1-4)Glc
# Summary of the method: as §1
# [19] = target: Gal(b1-4)GlcNAc(b1-3)Gal(b1-4)GlcNAc(b1-2)Man(a1-3)[Gal(b1-4)GlcNAc(b1-3)Gal(b1-4)GlcNAc(b1-2)Man(a1-6)]Man(b1-4)GlcNAc(b1-4)[Fuc(a1-6)]GlcNAc
# Summary of the method: as §1
# [20] = target: Gal(b1-4)GlcNAc(b1-3)Gal(b1-4)GlcNAc(b1-3)Gal(b1-4)GlcNAc(b1-2)Man(a1-3)[Gal(b1-4)GlcNAc(b1-3)Gal(b1-4)GlcNAc(b1-3)Gal(b1-4)GlcNAc(b1-2)Man(a1-6)]Man(b1-4)GlcNAc(b1-4)GlcNAc
# Summary of the method: as §1
# [21] = target: Gal(b1-4)GlcNAc(b1-3)Gal(b1-4)GlcNAc(b1-3)Gal(b1-4)GlcNAc(b1-3)Gal(b1-4)GlcNAc(b1-3)Gal(b1-4)GlcNAc(b1-2)[Gal(b1-4)GlcNAc(b1-3)Gal(b1-4)GlcNAc(b1-3)Gal(b1-4)GlcNAc(b1-3)Gal(b1-4)GlcNAc(b1-3)Gal(b1-4)GlcNAc(b1-6)]Man(a1-6)[Gal(b1-4)GlcNAc(b1-3)Gal(b1-4)GlcNAc(b1-3)Gal(b1-4)GlcNAc(b1-3)Gal(b1-4)GlcNAc(b1-3)Gal(b1-4)GlcNAc(b1-2)Man(a1-3)]Man(b1-4)GlcNAc(b1-4)[Fuc(a1-6)]GlcNAc
# Summary of the method: as §1
# [22] = target: Gal(b1-4)GlcNAc(b1-3)GalNAc
# Summary of the method: as §1
# [23] = target: Gal(b1-4)GlcNAc(b1-6)[Gal(b1-3)]GalNAc
# Summary of the method: as §1
# [24] = target: Gal4S6S(b1-4)GlcNAc
# Summary of the method: as §1
# [25] = target: GalNAc(a1-3)Gal
# Summary of the method: as §1
binder,measurement,setting,value
B1,glycan array binding signal (z-score),[1],-0.133
same,glycan array binding signal (z-score),[2],-0.436
same,glycan array binding signal (z-score),[3],-0.312
same,glycan array binding signal (z-score),[4],-0.205
same,glycan array binding signal (z-score),[5],3.27
same,glycan array binding signal (z-score),[6],4.76
same,glycan array binding signal (z-score),[7],-0.468
same,glycan array binding signal (z-score),[8],-0.403
same,glycan array binding signal (z-score),[9],0.276
same,glycan array binding signal (z-score),[10],4.57
same,glycan array binding signal (z-score),[11],3.86
same,glycan array binding signal (z-score),[12],3.09
same,glycan array binding signal (z-score),[13],-0.211
same,glycan array binding signal (z-score),[14],5.85
same,glycan array binding signal (z-score),[15],-0.396
same,glycan array binding signal (z-score),[16],-0.319
same,glycan array binding signal (z-score),[17],-0.047
same,glycan array binding signal (z-score),[18],-0.296
same,glycan array binding signal (z-score),[19],3.44
same,glycan array binding signal (z-score),[20],6.91
same,glycan array binding signal (z-score),[21],0.566
same,glycan array binding signal (z-score),[22],-0.373
same,glycan array binding signal (z-score),[23],1.83
same,glycan array binding signal (z-score),[24],-0.352
same,glycan array binding signal (z-score),[25],3.89
